Test [1] in a line: inhibitors of TNFa-induced NFkB p65 translocation, primary screen, imaging, HUVEC, MLSMR starter and 10KST1 sets (AID 438;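 active means inhibition above 20% together with a positive visual image hit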;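 further: compound added about 3h40 before a 20 min TNFalpha stimulation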;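 on inhibition: signal is the nuclear over cytoplasmic p65 intensity ratio per well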). To be noted: HUVEC TNFa-induced p65 nuclear translocation; cell count: measured here: nuclei count (cytotoxicity indicator), at 2.08 µM; inhibition: at 2 µM, stronger effect = higher value, 0% TNFa-plus-vehicle, 100% no-TNFa wells.
A short description of test [2]: reduction of polyQ htt aggregates in cells – imaging, exon1htt(103Q)mCFP cells, high-content imaging, primary screen (AID 483;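 active means visual image review flags a hit and inhibition of aggregation exceeds 20%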;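 further: compound exposure lasted 3 days before fixation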;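 on nuclei count: percent of the per-plate median nuclei count of sample wells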). To be noted: exon1htt(103Q)mCFP cell line, aggregate imaging, at 2 µM; inhibition of aggregation: stronger effect = higher value; nuclei count: measured here: cell count, toxicity.
Test [3] can be described thus: endothelial E-selectin expression blockers – imaging, HUVEC, immunofluorescence, MLSMR starter and 10KST1 sets, primary screen (AID 487;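 active means visually confirmed hit in the image check and inhibition above 20%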;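 on inhibition: signal is fraction of cell area covered by stained E-selectin grains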;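 on nuclei count: 100% = median nuclei count of all wells on the same plate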). The settings on record: HUVEC TNFalpha-induced E-selectin immunofluorescence imaging, at 2 µM; inhibition: stronger effect = higher value; nuclei count: measured here: cell number, toxicity.
Test [4] concerns the target Voltage-gated potassium channel subunit beta-2 (Rattus norvegicus) (UniProt P62483). Briefly: inhibitors of rat Kvbeta2 reductase activity – biochemical, NADPH fluorescence, primary screen (AID 622;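 active means fluorescence slope higher than the sample average by over 3 SD, cut at about -0.22 in these data, passing the limit was not always enough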;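 further: slope of raw intensity against log time taken from 70 to 1610 s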). To be noted: recombinant KvBeta, 4-cyanobenzaldehyde reduction, at 10 µM, stronger effect = higher value.
Test [5] shares this target. Briefly: enhancers of rat Kvbeta2 NADPH turnover – biochemical, NADPH fluorescence, primary screen (AID 623;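 active means NADPH fluorescence slope more negative than the mean of all samples by about 3 SD, 99.7% confidence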;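 further: fluorescence intensity change per second fitted from 20 to 320 s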). To be noted: Recombinant KvBeta, NADPH fluorescence decrease slope, 10 min; at 10 µM; stronger effect = lower value.
In test [6] the target is Alpha-2C adrenergic receptor (Homo sapiens) (UniProt P18825). Briefly: compounds altering alpha2C-coupled GIRK flux – cell-based, HEK293 alpha2C/GIRK1/2, thallium flux, primary screen (AID 624).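 Further: slope of fluorescence ratio to pre-addition baseline per second over 15 to 24 s.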 To be noted: thallium flux BTC fluorescence, at 10 µM, actives lie on both sides.
Sequence of Alpha-2C adrenergic receptor (Homo sapiens) (P18825 whole entry, looked up): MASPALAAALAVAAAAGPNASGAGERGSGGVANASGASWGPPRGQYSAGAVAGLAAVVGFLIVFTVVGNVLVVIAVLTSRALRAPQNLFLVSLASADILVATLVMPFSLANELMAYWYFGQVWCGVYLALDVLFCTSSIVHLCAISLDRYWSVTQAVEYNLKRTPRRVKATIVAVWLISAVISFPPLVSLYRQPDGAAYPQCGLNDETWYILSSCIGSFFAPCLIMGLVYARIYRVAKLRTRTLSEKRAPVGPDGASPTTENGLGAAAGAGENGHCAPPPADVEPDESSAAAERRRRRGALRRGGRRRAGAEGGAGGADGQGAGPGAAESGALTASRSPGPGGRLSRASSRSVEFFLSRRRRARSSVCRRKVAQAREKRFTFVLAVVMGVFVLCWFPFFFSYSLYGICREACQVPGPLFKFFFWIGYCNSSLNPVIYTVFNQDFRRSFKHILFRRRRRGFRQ
Test [7] in a line: blockers of RIG-like receptor reporter activation – cell-based, Sendai virus stimulus, luciferase, 10K MLSCN set, TLR/RLR signaling modifier project, primary screen (AID 602276;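 active means inhibition at or above 50% at 10 µM; inactive means inhibition below 50%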;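 further: firefly luciferase from ISG56 promoter only with Renilla not read in this screen; 0% = Sendai virus plus DMSO and 100% = medium plus DMSO without virus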). To be noted: HEK293 RL24 IRF3 luciferase reporter, at 10 µM, stronger effect = higher value. Background: In a reporter assay the amount or activity of a reporter protein is the signal.
Test [8] can be described thus: TLR3 IRF3 reporter activation blockers – cell-based, poly I:C stimulus, luciferase, 10K MLSCN set, primary screen (AID 602277;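 active means inhibition of the reporter signal at or above 50%; inactive means inhibition below 50%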). To be noted: HEK293-TLR3 RL24 IRF3 luciferase reporter, at 10 µM, stronger effect = higher value.

Activity calls are given as the source filed them.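 How the source made its calls, unless noted: active means fluorescence slope after compound addition differing from the mean of all screened samples at 99.7% confidence, in either direction; inactive means the rest.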

As usually defined, the inhibition is the relative decrease from the control value, in per cent.

Sequence of Voltage-gated potassium channel subunit beta-2 (Rattus norvegicus) (P62483 whole entry, looked up): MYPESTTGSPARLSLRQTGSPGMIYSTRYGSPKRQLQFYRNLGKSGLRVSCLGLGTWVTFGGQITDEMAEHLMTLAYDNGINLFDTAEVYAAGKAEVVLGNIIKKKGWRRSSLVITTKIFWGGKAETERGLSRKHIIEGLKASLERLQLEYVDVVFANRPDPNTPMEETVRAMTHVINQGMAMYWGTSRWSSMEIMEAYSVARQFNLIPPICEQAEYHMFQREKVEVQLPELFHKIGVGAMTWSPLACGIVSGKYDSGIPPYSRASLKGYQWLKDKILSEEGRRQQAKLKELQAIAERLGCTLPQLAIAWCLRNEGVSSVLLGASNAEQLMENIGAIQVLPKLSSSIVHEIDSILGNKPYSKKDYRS

`Cc1cccc(NC(=O)CS(=O)(=O)c2cn(C)c3ccccc23)c1`: the cell count in test [1] came out at 628. Moreover, the inhibition in test [1] was 2.4% (inactive); in test [3] it was -12.5% (inactive); in test [7], 7.93% (inactive); in test [8] it was 22.7% (inactive). Besides, the inhibition of aggregation in test [2] was 4.8% (inactive). For the same compound, the nuclei count worked out at 99.7% in test [2] and 103% in test [3]. In addition, in test [4], the fluorescence slope is -0.521 (inactive). Moreover, the NADPH fluorescence slope in test [5] is 2.1e-06 (inactive). The slope in test [6] was 0.00711 (inactive).

On to `Cc1noc(C)c1COC(=O)c1ccccc1Oc1ccccc1`, for which, in test [1], the cell count was 583. The inhibition in test [1] is -25.6% (inactive); in test [3] it was -22.7% (inactive); in test [7], 4.67% (inactive); in test [8] it was 22.4% (inactive). Moreover, the inhibition of aggregation in test [2] was -12% (inactive). The nuclei count in test [2] was determined as 106%; in test [3], 146%. Moreover, the fluorescence slope in test [4] is -0.627 (inactive). For the same compound, the NADPH fluorescence slope in test [5] is -3.8e-07 (inactive). Also, the slope in test [6] is 0.00533 (inactive).

`Cc1ccsc1C(C(=O)NC1CCCCC1)N(C(=O)Cc1cccs1)C1CC1` (stereo not drawn): the cell count in test [1] came to 500. Also, the inhibition in test [1] is 0% (inactive); in test [3], -62.9% (inactive); in test [7] it was 15.2% (inactive); in test [8] it was 36% (inactive). Further, the inhibition of aggregation in test [2] is 16.1% (inactive). For the same compound, the nuclei count stood at 86.8% in test [2] and 94.1% in test [3]. The fluorescence slope in test [4] is -0.35 (inactive). Also, the NADPH fluorescence slope in test [5] is -4.8e-05 (inactive). Besides, in test [6], the slope was 0.00468 (inactive).

Turning to `COc1ccc(C(C)N2CC34C=CC(O3)C(C(=O)OCC(C)C)C4C2=O)cc1` (stereo not drawn), the cell count in test [1] stood at 589. Also, the inhibition in test [1] is 9.1% (inactive); in test [3], 8.2% (inactive); in test [7], 13.5% (inactive); in test [8], 23.7% (inactive). For the same compound, the inhibition of aggregation in test [2] was 3.8% (inactive). In addition, the nuclei count was determined as 75.7% in test [2] and 93.5% in test [3]. Also, in test [4], the fluorescence slope was -0.541 (inactive). Besides, in test [5], the NADPH fluorescence slope is -4.3e-05 (inactive). In addition, the slope in test [6] is 0.00626 (inactive).

On to `Cc1occc1C(=O)Nc1nnc(C2CCCCC2)s1`, for which the cell count in test [1] turned out to be 356. Besides, the inhibition was 7.6% (inactive) in test [1], 14% (inactive) in test [3], -0.797% (inactive) in test [7] and -13.3% (inactive) in test [8]. For the same compound, the inhibition of aggregation in test [2] is -8.9% (inactive). Further, the results for the nuclei count in test [2] and in test [3] were 108% and 106%, respectively. Besides, in test [4], the fluorescence slope is -0.526 (inactive). The NADPH fluorescence slope in test [5] is -1.5e-05 (inactive). The slope in test [6] was 0.00511 (inactive).

In the case of `O=C(Cn1c(=O)oc2ccccc21)Nc1ccc(S(=O)(=O)N2CCCCC2)cc1`, the cell count in test [1] is 392. Besides, the inhibition in test [1] was 0.3% (inactive); in test [3], -75.3% (inactive); in test [7] it was 7.3% (inactive); in test [8] it was 14.4% (inactive). For the same compound, the inhibition of aggregation in test [2] is -5.3% (inactive). Also, the nuclei count in test [2] was found to be 89.6%; in test [3] it was 126%. Besides, the fluorescence slope in test [4] is -0.504 (inactive). Further, the NADPH fluorescence slope in test [5] is -2.7e-05 (inactive). Further, in test [6], the slope was 0.00415 (inactive).

Regarding `CN(C)C(=O)N1CCC(C(=O)NC2CCCCCCC2)CC1`, in test [1], the cell count is 545. Also, the inhibition is 7.4% (inactive) in test [1], -48.1% (inactive) in test [3], 13% (inactive) in test [7] and 18.9% (inactive) in test [8]. Also, the inhibition of aggregation in test [2] was 36.8% (active). Moreover, the nuclei count worked out at 49.6% in test [2] and 106% in test [3]. Moreover, in test [4], the fluorescence slope is -0.381 (inactive). Also, in test [5], the NADPH fluorescence slope was -2.2e-05 (inactive). Besides, the slope in test [6] was 0.00533 (inactive).

As to `CC1=C(C(=O)NC2CCC(C)CC2)C2(CCC(C)CC2)OC1=O` (stereo not drawn), the cell count in test [1] amounted to 640. In addition, the inhibition in test [1] was 17.2% (inactive); in test [3], 5.3% (inactive); in test [7] it was 10.7% (inactive); in test [8], 15.1% (inactive). In addition, in test [2], the inhibition of aggregation is -14.7% (inactive). Also, the nuclei count was 99.8% in test [2] and 126% in test [3]. In addition, the fluorescence slope in test [4] was -0.486 (inactive). For the same compound, the NADPH fluorescence slope in test [5] was 7.7e-06 (inactive). In addition, the slope in test [6] is 0.00549 (inactive).

`Clc1ccc(-n2nnnc2Sc2ncnc3sccc23)cc1`: the cell count in test [1] amounted to 530. Besides, the inhibition in test [1] is -9% (inactive); in test [3], -12.2% (inactive); in test [7] it was 5.22% (inactive); in test [8] it was 66.8% (active). In addition, in test [2], the inhibition of aggregation is -12.2% (inactive). The nuclei count in test [2] came out at 107%; in test [3], 122%. Moreover, the fluorescence slope in test [4] is -0.528 (inactive). Besides, the NADPH fluorescence slope in test [5] was -4.1e-05 (inactive). The slope in test [6] was 0.00502 (inactive).

In the case of `CCCCN(CC)CCCNC(=O)c1cc2c(=O)n(C)c3ccccc3c2n1C`, the cell count in test [1] stood at 667. The inhibition is 3.3% (inactive) in test [1], -52.5% (inactive) in test [3], 27.4% (inactive) in test [7] and 69.5% (active) in test [8]. The inhibition of aggregation in test [2] is 14.5% (inactive). The nuclei count in test [2] turned out to be 81.6%; in test [3], 107%. Besides, the fluorescence slope in test [4] is -0.611 (inactive). Besides, the NADPH fluorescence slope in test [5] was -4.2e-05 (inactive). Moreover, the slope in test [6] was 0.00621 (inactive).

Regarding `Cc1cc(C)n2c(SCCN3C(=O)c4ccccc4C3=O)nnc2n1`, in test [1], the cell count is 787. Besides, the inhibition in test [1] was -5.1% (inactive); in test [3], -8.9% (inactive); in test [7], 10.1% (inactive); in test [8] it was 24.4% (inactive). In test [2], the inhibition of aggregation is 12.4% (inactive). Besides, the nuclei count in test [2] was found to be 126%; in test [3], 107%. Also, the fluorescence slope in test [4] is -0.572 (inactive). Moreover, the NADPH fluorescence slope in test [5] was -1.7e-05 (inactive). In test [6], the slope was 0.00697 (inactive).

As to `COc1ccc(C(=O)N(CCCO)Cc2cc3c(C)ccc(C)c3[nH]c2=O)cc1OC`, the cell count in test [1] was 647. The inhibition in test [1] was -3% (inactive); in test [3], 19.2% (inactive); in test [7] it was 8.26% (inactive); in test [8] it was 19% (inactive). In addition, the inhibition of aggregation in test [2] is 12.4% (inactive). Moreover, the values for the nuclei count in test [2] and in test [3] were 91.4% and 86.7%, respectively. Also, the fluorescence slope in test [4] is -0.389 (inactive). Moreover, the NADPH fluorescence slope in test [5] was -0.00013 (inactive). Moreover, the slope in test [6] was 0.00636 (inactive).

As for `Cc1ccc(C)c(S(=O)(=O)n2cnc3ccccc32)c1`, the cell count in test [1] came out at 262. For the same compound, the inhibition in test [1] is -5.9% (inactive); in test [3], -42.5% (inactive); in test [7], 14.5% (inactive); in test [8], 27.4% (inactive). Further, the inhibition of aggregation in test [2] is 17.8% (inactive). For the same compound, the nuclei count in test [2] stood at 79.3%; in test [3], 108%. Moreover, in test [4], the fluorescence slope is -0.463 (inactive). Besides, the NADPH fluorescence slope in test [5] is 2.3e-05 (inactive). Moreover, in test [6], the slope was 0.00359 (inactive).

The record behind these values is PubChem BioAssay.
